# Results reported in ChEMBL document CHEMBL5606458, “ASAP - ZIKV NS2B-NS3 protease fluorescence single point” (2024).
# Hit rate of the full screen: of about 2,700 compounds, about 160 (5.9%) showed an effect of 50% or more. The sample as a whole holds a higher share of strong results than the screen did.
# Biological target: Nonstructural protein 3 (Zika virus) (UniProt A0A024AXB9)
# [1] = PRVABC59, Concentration 50.0 uM, Number of replicates 1.0
# Nonstructural protein 3 (Zika virus), sequence (A0A024AXB9 as listed by the source): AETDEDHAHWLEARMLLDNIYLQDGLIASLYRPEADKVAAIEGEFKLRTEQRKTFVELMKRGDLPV
compound,measurement,setting,value
NCc1cccc(NC(=O)C2CN(C(=O)OCc3ccccc3)C2)c1,inhibition,"PRVABC59, Concentration 49.5 uM, Number of replicates 2.0, Standard deviation 0.7047125451631892 %",1.12%
same,inhibition,"PRVABC59, Concentration 99.01 uM, Number of replicates 2.0, Standard deviation 1.0691153353532887 %",3.88%
same,inhibition,"PRVABC59, Concentration 198.0 uM, Number of replicates 2.0, Standard deviation 0.2800776094724739 %",10.1%
O=Cc1ccc(N2CCC(C(=O)NCCNC(=O)c3ccccc3Cl)CC2)cc1,inhibition,[1],20.1%
Cc1cc(CO)c2cccc(C[C@H](NC(=O)Cc3cccc(CN)c3)C(=O)O)c2n1,inhibition,"PRVABC59, Concentration 49.95 uM, Number of replicates 2.0, Standard deviation 1.661005908968333 %",-1.72%
same,inhibition,"PRVABC59, Concentration 99.9 uM, Number of replicates 2.0, Standard deviation 1.2746087015891263 %",6.96%
CC(=O)N[C@@H](CCCN)C(=O)Nc1ccccc1Cc1cccc2c(CO)cc(C)nc12,inhibition,"PRVABC59, Concentration 49.95 uM, Number of replicates 2.0, Standard deviation 1.2164295290794762 %",11.2%
same,inhibition,"PRVABC59, Concentration 99.9 uM, Number of replicates 2.0, Standard deviation 0.5089666913167087 %",30.6%
CC(=O)N[C@@H](CCCCN)C(=O)Nc1ccccc1Cc1cccc2c(CO)cc(C)nc12,inhibition,"PRVABC59, Concentration 49.95 uM, Number of replicates 2.0, Standard deviation 1.4556435772845158 %",-3.65%
same,inhibition,"PRVABC59, Concentration 99.9 uM, Number of replicates 2.0, Standard deviation 0.5191459981690598 %",11.6%
CC(=O)N[C@@H](CCCCN)C(=O)Nc1cccc2c(CO)cc(C)nc12,inhibition,"PRVABC59, Concentration 49.95 uM, Number of replicates 2.0, Standard deviation 2.062511665720634 %",70.2%
same,inhibition,"PRVABC59, Concentration 99.9 uM, Number of replicates 2.0, Standard deviation 0.26572610179233236 %",93.5%
CC(=O)N[C@@H](CCCN)C(=O)Nc1cccc2c(CO)cc(C)nc12,inhibition,"PRVABC59, Concentration 49.95 uM, Number of replicates 2.0, Standard deviation 2.340889239911572 %",9.01%
same,inhibition,"PRVABC59, Concentration 99.9 uM, Number of replicates 2.0, Standard deviation 2.049858170273299 %",41.2%
CC(=O)N[C@@H](Cc1ccc(CN)cc1)C(=O)Nc1cccc2c(CO)cc(C)nc12,inhibition,"PRVABC59, Concentration 49.95 uM, Number of replicates 2.0, Standard deviation 1.5120886598590335 %",62.5%
same,inhibition,"PRVABC59, Concentration 99.9 uM, Number of replicates 2.0, Standard deviation 0.31634008358167093 %",95.8%
Cn1cc(CNC(=O)c2ccccc2[C@@H]2CCCNC2)cn1,inhibition,"PRVABC59, Concentration 49.5 uM, Number of replicates 2.0, Standard deviation 1.3820269413959925 %",-1.82%
same,inhibition,"PRVABC59, Concentration 99.01 uM, Number of replicates 2.0, Standard deviation 1.129463511127855 %",-0.227%
same,inhibition,"PRVABC59, Concentration 198.0 uM, Number of replicates 2.0, Standard deviation 0.6425212666298173 %",0.6%
O=Cc1ccc(N2CCC(C(=O)NCCc3cc(F)cc(F)c3)CC2)cc1,inhibition,[1],19.3%
N#Cc1cccc(NC(=O)c2cccc(OCc3c(Cl)cccc3Cl)c2)c1,inhibition,"PRVABC59, Concentration 49.5 uM, Number of replicates 2.0, Standard deviation 1.7651619405536074 %",6.21%
same,inhibition,"PRVABC59, Concentration 99.01 uM, Number of replicates 2.0, Standard deviation 1.834624667346594 %",10%
same,inhibition,"PRVABC59, Concentration 198.0 uM, Number of replicates 2.0, Standard deviation 2.6293560952864428 %",8.42%
O=C(NCc1ccccc1Oc1ccccc1)c1cc(Cl)ccc1NS(=O)(=O)c1ccc(Oc2ccccc2Cl)cc1,inhibition,"PRVABC59, Concentration 15.0 uM, Number of replicates 1.0",15.7%
O=Cc1ccc(N2CCC(C(=O)NCCN3C(=O)CSC3=O)CC2)cc1,inhibition,[1],24.5%
Cc1cc(CO)c2cccc(Cc3ccccc3NC(=O)Cc3c(C)c4c(=O)[nH]n(C)c4[nH]c3=O)c2n1,inhibition,"PRVABC59, Concentration 49.95 uM, Number of replicates 2.0, Standard deviation 2.3870518401485845 %",19.5%
same,inhibition,"PRVABC59, Concentration 99.9 uM, Number of replicates 2.0, Standard deviation 1.6185118125725577 %",39.4%
Cc1cc(CO)c2cccc(NC(=O)CCC3CCNCC3)c2n1,inhibition,"PRVABC59, Concentration 49.95 uM, Number of replicates 2.0, Standard deviation 0.05519955890732387 %",98.6%
same,inhibition,"PRVABC59, Concentration 99.9 uM, Number of replicates 2.0, Standard deviation 0.045159842417240824 %",96.7%
Cc1cc(CO)c2cccc(Cc3cccc(NC(=O)C[C@H]4CCCN4)c3)c2n1,inhibition,"PRVABC59, Concentration 49.95 uM, Number of replicates 2.0, Standard deviation 0.1706171862678608 %",-9.82%
Cc1cc(CO)c2cccc(NCC3CCNCC3)c2n1,inhibition,"PRVABC59, Concentration 99.9 uM, Number of replicates 2.0, Standard deviation 2.951218090372617 %",-5.37%
Cc1cc(CO)c2cccc(NC(=O)CC3CNC3)c2n1,inhibition,"PRVABC59, Concentration 49.95 uM, Number of replicates 2.0, Standard deviation 1.5957700474656553 %",-6.72%
same,inhibition,"PRVABC59, Concentration 99.9 uM, Number of replicates 2.0, Standard deviation 1.1039918524960535 %",-6.98%
Cc1cc(CO)c2cccc(Cc3ccccc3NC(=O)CCC3CCNCC3)c2n1,inhibition,"PRVABC59, Concentration 49.95 uM, Number of replicates 2.0, Standard deviation 0.020358613704702253 %",4.96%
same,inhibition,"PRVABC59, Concentration 99.9 uM, Number of replicates 2.0, Standard deviation 1.9188023762412802 %",26.8%
Cc1cc(CO)c2cccc(NC(=O)Cc3c(C)c4c(=O)[nH]n(C)c4[nH]c3=O)c2n1,inhibition,"PRVABC59, Concentration 49.95 uM, Number of replicates 2.0, Standard deviation 0.16559867672197162 %",15%
same,inhibition,"PRVABC59, Concentration 99.9 uM, Number of replicates 2.0, Standard deviation 1.570678848435362 %",29.8%
Cc1cc(CO)c2cccc(NC(=O)C[C@H]3CCCN3)c2n1,inhibition,"PRVABC59, Concentration 49.95 uM, Number of replicates 2.0, Standard deviation 2.649580260544395 %",3.54%
same,inhibition,"PRVABC59, Concentration 99.9 uM, Number of replicates 2.0, Standard deviation 2.639543831508496 %",13.9%
Cc1cc(CO)c2cccc(Cc3cccc(NC(=O)CNC4CC4)c3)c2n1,inhibition,"PRVABC59, Concentration 49.95 uM, Number of replicates 2.0, Standard deviation 2.20382385319093 %",-2.08%
same,inhibition,"PRVABC59, Concentration 99.9 uM, Number of replicates 2.0, Standard deviation 2.3107066172874657 %",1.16%
Cc1cc(CO)c2cccc(NC(=O)CC3CCNCC3)c2n1,inhibition,"PRVABC59, Concentration 49.95 uM, Number of replicates 2.0, Standard deviation 2.2586421938534733 %",41.5%
same,inhibition,"PRVABC59, Concentration 99.9 uM, Number of replicates 2.0, Standard deviation 1.48045087514324 %",81%
Cc1cc(CO)c2cccc(Cc3cccc(NC(=O)CCC4CCNCC4)c3)c2n1,inhibition,"PRVABC59, Concentration 49.95 uM, Number of replicates 2.0, Standard deviation 0.07125447361688171 %",70.2%
same,inhibition,"PRVABC59, Concentration 99.9 uM, Number of replicates 2.0, Standard deviation 0.2799306012648679 %",94.6%
Cc1cc(CO)c2cccc(Cc3cccc(NC(=O)Cc4c(C)c5c(=O)[nH]n(C)c5[nH]c4=O)c3)c2n1,inhibition,"PRVABC59, Concentration 49.95 uM, Number of replicates 2.0, Standard deviation 0.9685022100006885 %",29.7%
same,inhibition,"PRVABC59, Concentration 99.9 uM, Number of replicates 2.0, Standard deviation 0.32116033435216484 %",54.1%
